Structures are written as SMILES. Among all 370,000 compounds or so, about 4,100 (1.1%) were called active. For the sample, actives were picked, then their nearest neighbours and some compounds at random. Unmarked numbers belong to inactive results.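 Rule for the calls: active = inhibition above the mean over all tested compounds plus 3 SD (cut at about 3.6% in these data); inactive = the rest.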

The test in a line: relief of DAX-1 repression of SF-1 activity – cell-based, luminescence, SF-1 (NR5A1), full-length DAX-1, primary screen (AID 652010).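 Note: 0% = DAX-1 cells with DMSO and 100% = cells lacking DAX-1 with DMSO; higher inhibition means more luminescence from relief of DAX-1 repression.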 The settings on record: HEK293T StAR-luciferase reporter, SF-1/DAX-1 repression relief; at 6.8 µM; active compounds read high.
Turning to `CCN(CC(=O)Nc1ccc(C)c(S(=O)(=O)N(C)C)c1)Cc1ccccc1`, the inhibition (commonly the drop in the measured response relative to a control, in per cent) was 0.23%.
With `Cn1c(SCC(=O)c2ccccc2)ncc(C(=O)Nc2ccc(F)cc2)c1=O` the figure was 0.92%; with `CCCc1cc(=O)[nH]c2nnc(SCC(=O)Nc3nnc(SCC)s3)n12`, 2.35%.
With `CN1CCN(c2ccc(NC(=O)c3ccc4c(c3)OCCO4)cc2Cl)CC1` the figure was 4.89% (active).
With `COc1ccc(Cn2cc(CN3[C@@H](CC(C)C)COc4cc(Br)ccc4S3(=O)=O)nn2)cc1`, the inhibition is 0.86%.
With `CN1C(=O)/C(=C/C=C2\SCCN2C)OC1=S` the figure was 3.87% (active); with `Cc1nc(N)sc1N=Nc1c(C)n(C)n(-c2ccccc2)c1=O`, 0.04%; with `CC(C)N1CCCCC(NC(=O)c2ccc3ccccc3c2)C1=O` (stereo unspecified), 0.26%.
With `COc1ccc(-c2ccc3c(n2)CCCN3S(=O)(=O)c2ccc(C)cc2)cc1` the figure was -0.47%; with `O=C(NC1CCCCN(Cc2cccc(C(F)(F)F)c2)C1=O)c1ccccc1I` (stereo unspecified), -0.84%; with `O=C(c1cc(C2CCCCN2S(=O)(=O)c2ccccc2)on1)N1CCOCC1` (stereo unspecified), -1.39%.
With `CC1CC(C)CN(CCC(=O)Nc2ccc3c(c2)CCC3)C1` (stereo unspecified) the figure was -0.49%; with `Cc1cc(C(=O)NCCc2ccc(Cl)cc2)c(C)o1`, 5.45% (active).
As to `O=C(NCCc1c[nH]c2ccccc12)c1cc2ccccc2oc1=O`, the inhibition was 6.37% (active).
With `COc1ccc(CNC(=O)c2ccc3oc(C(C)C)nc3c2)cc1` the figure was 3.41%; with `COc1cccc(N2CCN(CC(=O)N(C)Cc3ccc(F)cc3)CC2)c1`, -0.23%; with `Cc1ccc(-n2c(SCC(=O)Nc3ccc(S(=O)(=O)Nc4nccs4)cc3)nnc2-c2ccncc2)cc1`, -0.77%.
With `COc1cc(OC)cc(-c2cc3ccc(F)cc3cn2)c1`, the inhibition is 1.37%.
With `CN(Cc1ccccc1Cl)C(=O)C1CCC(=O)N(CCc2cccc(F)c2)C1` (stereo unspecified) the figure was 0.69%; with `Nn1c(SCC(=O)N2c3ccccc3Sc3ccccc32)nnc1-c1n[nH]c2c1CCC2`, -0.89%; with `c1ccc2[nH]c(-c3nc4ccccc4[nH]3)nc2c1`, 5.77% (active).
With `COc1ccc(NC(=O)C2=CC(c3ccc(OC)c(OC)c3)=NS(=O)(=O)N2C)cc1` the figure was -5%.
With `Nc1nc2c(ncn2[C@@H]2O[C@H](CNCc3ccc(OCCCN4CCOCC4)cc3)[C@@H](O)[C@H]2O)c(=O)[nH]1` the figure was 1.17%.
On to `CCOC(=O)c1c(C)[nH]c(C2=NNC(=NC(C)COC)SC2)c1C` (stereo unspecified), for which the inhibition is 4.39% (active).
With `CCOC(=O)C(=O)N(Cc1ccccc1)c1ccccc1C(=O)Nc1cc(OC)ccc1OC` the figure was -0.54%.
With `COCCNC(=S)c1ccc(OC)cc1` the figure was 0.05%; with `OC(c1ccccc1)c1nc(-c2cnc3ccccc3c2)cs1` (stereo unspecified), 9.07% (active).
In the case of `O=C(CN1C(=O)c2ccccc2S1(=O)=O)N1CCc2ccccc21`, the inhibition is -2.91%.
Turning to `Cc1cc(N)n2nc(-c3ccc(C(C)(C)C)cc3)cc2n1`, the inhibition is 5.95% (active).
With `COC(C(=O)Nc1ccc(S(=O)(=O)Nc2ccc(C)c(C)c2)cc1)c1ccccc1` (stereo unspecified), the inhibition was -1.03%.
With `COc1ccc(-c2csc(Cc3nc(O)cs3)n2)cc1`, the inhibition is 4.06% (active).
For the compound `CCOC(=O)c1cccnc1NC(=O)c1ccncc1`, the inhibition is 0.42%.
With `CCOC(=O)c1cn[nH]c1NC(=S)Nc1ccccc1` the figure was 4.39% (active).
In the case of `Cc1cc(C)cc(NC(=O)N2CCC(N(C)CCC(C)C)CC2)c1`, the inhibition is 1.03%.
Regarding `COC(=O)C1[C@H]2SC(C)(C)C(C(=O)OC)N2C(=O)N1Cc1nc2ccccc2s1` (stereo partly specified), the inhibition is -0.17%.
With `CC(C)(C)OC(=O)NCCc1ccccc1/C=C/S(=O)(=O)NCc1ccc(F)cc1` the figure was -2.47%; with `Cc1ccc(-c2nc(C3CCCN(S(=O)(=O)c4ccc(Br)s4)C3)no2)cc1` (stereo unspecified), 0.62%.
With `C[C@@H]1ON(C)[C@H]2C[C@H]3c4cc(N5CCOCC5)ccc4CCN3C[C@@H]12` the figure was 0.27%; with `O=C(N/N=C\C1CC=CCC1)c1ccc(Br)o1` (stereo unspecified), 8.53% (active); with `Cc1cccc(OC(C)C(=O)N2CCc3ccccc3C2)c1` (stereo unspecified), -0.08%.
With `COC(=O)C1CN(CC(C)C)CCS(=O)(=O)N1Cc1ccc(C)cc1` (stereo unspecified) the figure was -0.97%; with `COC(=O)C1=C(C(=O)OC)C2C=C(C(C)C)C1C(=O)C2(C)O` (stereo unspecified), 2.32%; with `CC1CCCN(c2cccc3c2S(=O)(=O)N(Cc2ccc(F)cc2)[C@@H](C)[C@H](c2ccccc2)O3)C1` (stereo partly specified), 1.64%.
Regarding `Cc1ccc(OCCC(=O)Nc2ccc(S(=O)(=O)Nc3nccs3)cc2)cc1`, the inhibition is -0.38%.
With `Cc1ccccc1OCC(=O)Nc1ccc(N2CCN(C(=O)C(C)C)CC2)c(Cl)c1` the figure was -2.45%; with `Cc1ccccc1NC(=O)C1CCN(c2ncccn2)CC1`, -0.57%; with `NS(=O)(=O)c1cc(C(=O)NCCOc2ccccc2)c(Cl)cc1Cl`, 0.12%.
With `CC(C)(C)c1ccc(/C=C/C(=O)NCCCn2ccnc2)cc1` the figure was 0.37%.
Turning to `CCC(=O)Nc1ccc2c(c1)C(=O)N(C)[C@@H]1CC[C@@H](CC(=O)NCCc3ccccc3)O[C@H]1CO2`, the inhibition was 0.25%.
With `Cc1ccccc1NC(=O)Cn1nnc(-c2ccccc2F)n1` the figure was -0.11%.
With `CCCNC(=O)C1CC(=O)N(c2ccc(OCc3ccccc3)cc2)C1` (stereo unspecified) the figure was 5.35% (active); with `COc1cc(OC)c(C(=O)N2CCCC2)cc1OC`, -0.07%; with `COc1ccc(S(=O)(=O)N(C)CC(=O)Nc2ccc3c(c2)OCCO3)cc1OC`, 0.16%.
With `CCOC(=O)C1(Cc2ccccc2)CCN(Cc2cn(C(C)=O)c3ccccc23)CC1` the figure was -0.4%; with `O=C(NCCc1ccccc1)c1c[nH]c2ccc(F)cc2c1=O`, -0.4%.
For `O=C(CCS(=O)(=O)Cc1ccccc1)Nc1ccc2c(c1)OCCO2`, the inhibition was -0.13%.
With `Cc1cc(C)nc(Nc2n[nH]c(-c3ccccc3N)n2)n1` the figure was 4.12% (active).
With `COc1ccc(C(=O)OCC(=O)Nc2cc(C)on2)cc1F` the figure was -1.4%.
With `CCC(CC)c1nnc(NC(=O)C2=COCCO2)s1` the figure was 1.13%; with `CCCCCCNC(=O)O[C@]12C[C@@H](C(=O)OC)[C@@H](C(=O)OC)C[C@@]1(O)CN(S(=O)(=O)c1ccc(C)cc1)C2`, -0.86%; with `O=C(CSc1nc2ccccc2n1Cc1ccccc1Cl)N/N=C\c1c[nH]c2ccccc12`, -0.91%.
